In assay [1] the target is PGR (gene 5241) (UniProt P06401). In words: NVS_NR_hPR: NovaScreen (NVS) Nuclear Receptor Binding Assay for human Progestron Receptor (PR) (AID 2283360).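 Also: active means loss of bound radioligand signal versus DMSO baseline.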 In short, it runs like this:
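T47D lysate; tritiated or iodinated radioligand; scintillation count at 18 h. DMSO = negative control/baseline. Primary: 25 uM, duplicate. Secondary: concentration series for actives.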

Assay [2] has as its target Nuclear receptor subfamily 1 group I member 2 (Homo sapiens) (UniProt O75469). In words: NVS_NR_hPXR: NovaScreen (NVS) Nuclear Receptor Binding Assay for human Pregnane X Receptor (PXR) (AID 2283365).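 Also: a drop in FRET signal versus DMSO baseline means the compound binds.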 Summed up:
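TR-FRET signal read at 2 h in a cell-free human PXR binding format. DMSO served as negative control and baseline; activity scored as signal loss. Single-concentration duplicate screen (25 uM), then concentration-response follow-up.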

The target of assay [3] is mouse Estrogen Receptor alpha (Era), Esr1 (gene 13982) (UniProt P19785). As to the kind of experiment: NVS_NR_mERa: NovaScreen (NVS) Nuclear Receptor Binding Assay for mouse Estrogen Receptor alpha (Era) (AID 2283378).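 Also: hit means loss of bound radioligand signal relative to DMSO.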 Summed up:
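Filter scintillation counts of bound radioligand, measured 18 h post-dose, gave the readout; decreased signal relative to DMSO controls indicated displacement from mouse Era. Primary screen ran in duplicate at 25 uM; active chemicals were retested across concentrations.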

For assay [4], the target named is Estrogen receptor (Homo sapiens) (UniProt P03372). In words: OT_ERa_GFPERaERE_0480: Odyssey Thera (OT) 8-hour HeLa Transcription Induction Assay for Estrogen Receptor (AID 2283381; active = hit-call score of the fitted dose curve at least 0.9, where 1 is the maximum; inactive = score below 0.9). In short, it runs like this:
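Cells (HeLa) receive compound; after 8 h, reporter fluorescence is imaged and quantified by high-content analysis. Gain-of-signal relative to DMSO gives the endpoint.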

The target is the same in assay [5]. In words: OT_ERa_GFPERaERE_0120: Odyssey Thera (OT) 2-hour HeLa Transcription Induction Assay for Estrogen Receptor (AID 2283382). In short, it runs like this:
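Measures ESR1 pathway reporter gain-of-signal in HeLa cells after a 2-hour treatment, detected as fluorescent protein induction by microscopy, DMSO as baseline.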

Assay [6] has as its target Bile acid receptor (Homo sapiens) (UniProt Q96RI1). In words: OT_FXR_FXRSRC1_0480: Odyssey Thera (OT) 8-hour HEK293T Protein-Complementation Assay for Farnesoid X receptor/SRC-1 Co-activator (AID 2283383). Summed up: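 Co-activator recruitment to FXR was measured in living HEK293T cells, where interaction of the two fused partners restored an active fluorescent reporter. Signal gain after 8 h treatment was referenced to DMSO.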

Assay [7] shares this target. In words: OT_FXR_FXRSRC1_1440: Odyssey Thera (OT) 24-hour HEK293T Protein-Complementation Assay for Farnesoid X receptor/SRC-1 Co-activator (AID 2283384). Summed up:
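Cell-based binding reporter: interaction of FXR with SRC-1 brings reporter fragments together, giving a fluorescence signal read 24 h after dosing of HEK293T cells.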

Assay [8] addresses Retinoic acid receptor RXR-alpha (Homo sapiens) (UniProt P19793). In words: OT_NURR1_NURR1RXRa_0480: Odyssey Thera (OT) 8-hour HEK293T Protein Complementation Assay for Nurr1/retinoid X receptor (RXR) (AID 2283385). Summed up:
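Compounds are applied to HEK293T cells carrying Nurr1 and RXRα linked to reporter fragments. After 8 h, fluorescence intensity reports heterodimer formation, with DMSO as baseline.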

Assay [9] shares this target. As to the kind of experiment: OT_NURR1_NURR1RXRa_1440: Odyssey Thera (OT) 24-hour HEK293T Protein Complementation Assay for Nurr1/retinoid X receptor (RXR) (AID 2283386). Summed up:
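Measured as fluorescence from a reconstituted split reporter, this 24 h HEK293T complementation assay scores compound-induced gain of Nurr1/RXRα association relative to DMSO.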

For assay [10], the target named is Retinoic acid receptor alpha (Homo sapiens) (UniProt P10276). In words: NVS_NR_hRARa_Agonist: NovaScreen (NVS) Nuclear Receptor Binding Assay for human Retinoic Acid Alpha Receptor Agonism (RAR) (AID 2283361). In short, it runs like this: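 Cell-free TR-FRET binding readout with extracted receptor protein, read 2 hours after dosing; gain-of-signal fitted relative to DMSO. Screened in duplicate at 25 uM, actives then run in concentration-response.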

Assay [11] addresses human Thyroid Receptor Alpha (TRa), THRA (gene 7067) (UniProt P10827). As to the kind of experiment: NVS_NR_hTRa_Antagonist: NovaScreen (NVS) Nuclear Receptor Binding Assay for human Thyroid Receptor Alpha Antagonism (TRa) (AID 2283362).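 Also: activity is loss of signal relative to DMSO baseline.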 In short, it runs like this: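 AlphaLISA chemiluminescent immunoassay readout, taken 1 h post-dosing in a cell-free system with extracted protein. Activity was scored as signal loss against DMSO negative control, from duplicate single-concentration (25 uM) testing followed by concentration-response follow-up.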

The target of assay [12] is Estrogen receptor beta (Homo sapiens) (UniProt Q92731). As to the kind of experiment: OT_ER_ERbERb_1440: Odyssey Thera (OT) 24-hour HEK293T Protein-Complementation Assay for Estrogen Receptor-beta/-beta Homodimer (AID 2283380).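 Also: scored as signal increase over DMSO baseline for both agonists and antagonists.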 In short, it runs like this:
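HEK293T cells stably expressing ER beta LBD (aa 310-547) homodimer fragment-complementation reporter, dosed 24 h. Cells formaldehyde-fixed, Draq5-stained; gain in nuclear (agonist) or nuclear plus cytoplasmic (antagonist) fluorescence versus DMSO read by laser scanning cytometry.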

Assay [13] deals with Peroxisome proliferator-activated receptor gamma (Homo sapiens) (UniProt P37231). In words: NVS_NR_hPPARg: NovaScreen (NVS) Nuclear Receptor Binding Assay for human Peroxisome Proliferator-activated Receptor gamma (PPARg) (AID 2283370). In short, it runs like this:
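FP read-out, 2 h post-dose, cell-free extracted receptor protein. Signal loss vs DMSO negative control = binding activity. Single-conc duplicate HTS at 25 uM; concentration-response follow-up for actives.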

Assay [14] concerns the target guinea pig Sigma Receptor, Non-selective Binding, SIGMAR1 (gene 100135589) (UniProt Q60492). In words: NVS_OR_gSIGMA_NonSelective: NovaScreen (NVS) Nuclear Receptor Binding Assay for guinea pig Sigma Receptor, Non-selective Binding (AID 2283367). Summed up:
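Radioligand displacement on guinea pig brain membranes, read by filter-based scintillation counting 1 h after dosing. Loss of signal versus DMSO; initial duplicate single-point screen at 25 uM, actives followed in concentration series.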

Assay [15] deals with guinea pig Dopamine Transporter (DAT), gene 100714898. As to the kind of experiment: NVS_TR_gDAT: NovaScreen (NVS) Transporter Assay for guinea pig Dopamine Transporter (DAT) (AID 2283369).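 Also: active compounds lower bound radioligand signal relative to DMSO.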 In short, it runs like this: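 Cell-free striatal membrane prep (guinea pig), 2 h exposure, filtration + scintillation readout of radioligand binding. Single-point 25 uM duplicate; actives rerun singleton, top conc 50 uM.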

The target in assay [16] is rat Androgen Receptor (AR), Ar (gene 24208) (UniProt P15207). As to the kind of experiment: NVS_NR_rAR: NovaScreen (NVS) Nuclear Receptor Binding Assay for rat Androgen Receptor (AR) (AID 2283366). Summed up: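 Cell-free radioligand binding on extracts of prostate from testosterone-pretreated rats, read by filter-based scintillation counting 18 h after dosing. Loss of bound signal fitted positively versus DMSO; primary screen in duplicate at 25 uM, actives followed up in concentration series.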

The target of assay [17] is Agonist Androgen Response Element (ARE), AR (gene 367) (UniProt P10275). As to the kind of experiment: OT_AR_ARELUC_AG_1440: Odyssey Thera (OT) 24-hour CHO-K1 Luciferase Assay for Agonist Androgen Response Element (ARE) (AID 2283379). Summed up: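 CHO-K1 cells carrying an ARE-driven luciferase reporter were exposed to compounds for 24 h. Luminescence was then read after adding a D-luciferin/ATP mix, and activity was scored as a gain in signal over DMSO vehicle.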

Inconclusive results are not listed. Calls of active or inactive are those of the source. The calls were made as follows, unless noted: active = hit-call score of the fitted dose curve at least 0.9, where 1 is the maximum; inconclusive = response in the unintended direction; inactive = score below 0.9.

Sequence of Nuclear receptor subfamily 1 group I member 2 (Homo sapiens) (O75469 whole entry, looked up): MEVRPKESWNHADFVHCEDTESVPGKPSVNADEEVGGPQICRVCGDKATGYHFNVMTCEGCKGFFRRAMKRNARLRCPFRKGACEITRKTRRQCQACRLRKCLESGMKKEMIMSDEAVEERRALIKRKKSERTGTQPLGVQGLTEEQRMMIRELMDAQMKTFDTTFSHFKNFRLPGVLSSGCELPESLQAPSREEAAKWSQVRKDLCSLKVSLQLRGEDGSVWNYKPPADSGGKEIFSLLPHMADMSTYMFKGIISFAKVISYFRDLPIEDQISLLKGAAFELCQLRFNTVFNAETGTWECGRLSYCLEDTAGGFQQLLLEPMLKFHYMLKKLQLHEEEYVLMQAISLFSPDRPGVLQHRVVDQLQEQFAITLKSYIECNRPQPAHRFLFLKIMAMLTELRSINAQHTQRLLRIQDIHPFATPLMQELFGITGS
Sequence of Estrogen receptor (Homo sapiens) (P03372 whole entry, looked up): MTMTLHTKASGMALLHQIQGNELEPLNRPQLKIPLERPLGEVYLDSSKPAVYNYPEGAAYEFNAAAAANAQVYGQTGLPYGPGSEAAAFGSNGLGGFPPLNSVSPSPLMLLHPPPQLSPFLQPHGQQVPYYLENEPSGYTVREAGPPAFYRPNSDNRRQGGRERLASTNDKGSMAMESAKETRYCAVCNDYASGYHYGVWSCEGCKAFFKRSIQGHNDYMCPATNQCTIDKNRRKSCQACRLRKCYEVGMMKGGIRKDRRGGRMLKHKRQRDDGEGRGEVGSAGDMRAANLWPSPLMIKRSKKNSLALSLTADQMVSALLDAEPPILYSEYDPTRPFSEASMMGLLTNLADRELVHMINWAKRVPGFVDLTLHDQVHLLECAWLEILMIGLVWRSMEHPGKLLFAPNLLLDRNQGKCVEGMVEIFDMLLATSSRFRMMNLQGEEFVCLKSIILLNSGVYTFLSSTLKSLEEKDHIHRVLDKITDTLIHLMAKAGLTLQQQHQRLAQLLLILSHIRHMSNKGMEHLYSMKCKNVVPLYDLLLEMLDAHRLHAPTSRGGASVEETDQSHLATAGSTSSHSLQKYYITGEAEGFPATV
Sequence of Bile acid receptor (Homo sapiens) (Q96RI1 whole entry, looked up, the tested form may be a part): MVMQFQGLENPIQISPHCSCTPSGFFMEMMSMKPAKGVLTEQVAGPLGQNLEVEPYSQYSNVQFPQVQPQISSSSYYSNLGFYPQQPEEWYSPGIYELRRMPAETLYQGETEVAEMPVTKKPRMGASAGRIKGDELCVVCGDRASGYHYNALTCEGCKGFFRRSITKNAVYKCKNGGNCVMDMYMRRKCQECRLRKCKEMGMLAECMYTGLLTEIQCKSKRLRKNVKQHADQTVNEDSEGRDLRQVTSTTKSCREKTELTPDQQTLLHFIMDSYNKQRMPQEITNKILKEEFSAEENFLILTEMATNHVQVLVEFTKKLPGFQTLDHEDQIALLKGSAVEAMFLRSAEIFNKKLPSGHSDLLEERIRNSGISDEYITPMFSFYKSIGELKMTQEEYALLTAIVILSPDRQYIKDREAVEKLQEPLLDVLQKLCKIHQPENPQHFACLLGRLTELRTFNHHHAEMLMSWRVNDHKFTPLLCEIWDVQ
Sequence of Retinoic acid receptor RXR-alpha (Homo sapiens) (P19793 whole entry, looked up, the tested form may be a part): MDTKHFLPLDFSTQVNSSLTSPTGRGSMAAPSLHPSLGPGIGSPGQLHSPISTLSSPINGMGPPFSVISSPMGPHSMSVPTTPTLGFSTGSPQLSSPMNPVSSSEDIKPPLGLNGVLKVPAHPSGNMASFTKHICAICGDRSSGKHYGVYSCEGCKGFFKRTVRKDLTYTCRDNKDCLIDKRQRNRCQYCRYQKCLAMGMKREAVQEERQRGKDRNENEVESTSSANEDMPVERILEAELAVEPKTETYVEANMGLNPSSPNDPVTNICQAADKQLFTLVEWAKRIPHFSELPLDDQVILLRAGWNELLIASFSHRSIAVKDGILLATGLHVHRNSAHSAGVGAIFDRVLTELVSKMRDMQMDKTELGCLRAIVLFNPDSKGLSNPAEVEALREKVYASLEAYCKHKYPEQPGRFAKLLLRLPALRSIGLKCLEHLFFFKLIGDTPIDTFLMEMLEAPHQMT
Sequence of mouse Estrogen Receptor alpha (Era), Esr1 (gene 13982) (P19785 whole entry, looked up): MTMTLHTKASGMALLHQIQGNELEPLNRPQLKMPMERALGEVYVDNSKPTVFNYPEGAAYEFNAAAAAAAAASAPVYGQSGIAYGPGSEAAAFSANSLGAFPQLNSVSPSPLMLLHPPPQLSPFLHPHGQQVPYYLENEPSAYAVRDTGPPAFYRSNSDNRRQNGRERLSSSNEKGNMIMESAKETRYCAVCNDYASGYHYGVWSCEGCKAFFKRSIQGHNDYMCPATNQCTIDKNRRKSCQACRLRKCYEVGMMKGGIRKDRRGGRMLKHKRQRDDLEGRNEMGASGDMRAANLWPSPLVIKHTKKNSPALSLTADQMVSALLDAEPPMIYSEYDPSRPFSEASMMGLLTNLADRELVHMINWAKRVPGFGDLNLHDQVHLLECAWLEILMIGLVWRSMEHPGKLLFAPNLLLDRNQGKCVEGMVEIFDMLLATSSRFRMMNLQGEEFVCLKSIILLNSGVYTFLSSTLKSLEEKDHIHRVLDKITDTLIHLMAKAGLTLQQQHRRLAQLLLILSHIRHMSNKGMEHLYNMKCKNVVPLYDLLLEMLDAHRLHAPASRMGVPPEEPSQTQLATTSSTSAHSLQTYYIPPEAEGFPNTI
Sequence of Retinoic acid receptor alpha (Homo sapiens) (P10276 whole entry, looked up): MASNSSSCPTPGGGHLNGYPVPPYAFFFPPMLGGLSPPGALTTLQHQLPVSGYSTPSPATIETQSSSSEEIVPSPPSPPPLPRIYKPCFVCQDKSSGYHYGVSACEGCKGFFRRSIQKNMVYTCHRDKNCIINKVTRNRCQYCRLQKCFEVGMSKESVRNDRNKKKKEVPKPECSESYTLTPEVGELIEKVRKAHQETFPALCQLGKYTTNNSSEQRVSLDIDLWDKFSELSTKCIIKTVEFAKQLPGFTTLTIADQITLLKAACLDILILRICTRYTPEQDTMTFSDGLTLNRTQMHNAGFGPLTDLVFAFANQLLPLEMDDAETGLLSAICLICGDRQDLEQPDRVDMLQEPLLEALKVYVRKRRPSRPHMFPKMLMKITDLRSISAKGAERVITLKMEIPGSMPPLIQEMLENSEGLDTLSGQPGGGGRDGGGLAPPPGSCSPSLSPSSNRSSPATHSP
Sequence of Peroxisome proliferator-activated receptor gamma (Homo sapiens) (P37231 whole entry, looked up): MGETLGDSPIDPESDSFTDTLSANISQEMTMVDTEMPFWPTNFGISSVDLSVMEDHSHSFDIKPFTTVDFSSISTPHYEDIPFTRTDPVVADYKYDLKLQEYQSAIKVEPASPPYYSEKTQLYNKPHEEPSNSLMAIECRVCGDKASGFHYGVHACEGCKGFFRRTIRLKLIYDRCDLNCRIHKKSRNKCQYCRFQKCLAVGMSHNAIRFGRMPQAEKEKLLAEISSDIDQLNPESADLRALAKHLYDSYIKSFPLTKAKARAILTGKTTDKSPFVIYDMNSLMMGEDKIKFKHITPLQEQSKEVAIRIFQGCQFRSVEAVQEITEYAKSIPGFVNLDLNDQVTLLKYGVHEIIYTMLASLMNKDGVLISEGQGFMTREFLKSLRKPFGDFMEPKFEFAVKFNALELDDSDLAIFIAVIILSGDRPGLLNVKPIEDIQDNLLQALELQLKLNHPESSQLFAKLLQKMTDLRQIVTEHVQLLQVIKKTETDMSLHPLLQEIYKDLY
Sequence of Estrogen receptor beta (Homo sapiens) (Q92731 whole entry, looked up, the tested form may be a part): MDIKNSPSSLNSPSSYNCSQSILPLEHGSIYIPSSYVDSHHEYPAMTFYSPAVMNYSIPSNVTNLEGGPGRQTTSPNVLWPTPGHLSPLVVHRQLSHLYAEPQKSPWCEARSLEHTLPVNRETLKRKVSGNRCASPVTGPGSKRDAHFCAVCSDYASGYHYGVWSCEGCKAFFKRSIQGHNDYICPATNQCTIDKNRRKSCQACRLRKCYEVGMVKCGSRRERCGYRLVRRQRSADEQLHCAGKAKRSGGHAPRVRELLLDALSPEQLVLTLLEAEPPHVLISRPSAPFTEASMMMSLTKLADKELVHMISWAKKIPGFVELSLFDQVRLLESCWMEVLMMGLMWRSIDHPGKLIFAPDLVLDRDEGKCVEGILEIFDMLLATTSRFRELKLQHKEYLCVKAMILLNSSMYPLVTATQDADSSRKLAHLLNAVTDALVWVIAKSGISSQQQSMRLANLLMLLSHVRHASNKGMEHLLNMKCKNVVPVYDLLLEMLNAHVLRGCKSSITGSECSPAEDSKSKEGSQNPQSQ
Sequence of PGR (gene 5241) (P06401 whole entry, looked up): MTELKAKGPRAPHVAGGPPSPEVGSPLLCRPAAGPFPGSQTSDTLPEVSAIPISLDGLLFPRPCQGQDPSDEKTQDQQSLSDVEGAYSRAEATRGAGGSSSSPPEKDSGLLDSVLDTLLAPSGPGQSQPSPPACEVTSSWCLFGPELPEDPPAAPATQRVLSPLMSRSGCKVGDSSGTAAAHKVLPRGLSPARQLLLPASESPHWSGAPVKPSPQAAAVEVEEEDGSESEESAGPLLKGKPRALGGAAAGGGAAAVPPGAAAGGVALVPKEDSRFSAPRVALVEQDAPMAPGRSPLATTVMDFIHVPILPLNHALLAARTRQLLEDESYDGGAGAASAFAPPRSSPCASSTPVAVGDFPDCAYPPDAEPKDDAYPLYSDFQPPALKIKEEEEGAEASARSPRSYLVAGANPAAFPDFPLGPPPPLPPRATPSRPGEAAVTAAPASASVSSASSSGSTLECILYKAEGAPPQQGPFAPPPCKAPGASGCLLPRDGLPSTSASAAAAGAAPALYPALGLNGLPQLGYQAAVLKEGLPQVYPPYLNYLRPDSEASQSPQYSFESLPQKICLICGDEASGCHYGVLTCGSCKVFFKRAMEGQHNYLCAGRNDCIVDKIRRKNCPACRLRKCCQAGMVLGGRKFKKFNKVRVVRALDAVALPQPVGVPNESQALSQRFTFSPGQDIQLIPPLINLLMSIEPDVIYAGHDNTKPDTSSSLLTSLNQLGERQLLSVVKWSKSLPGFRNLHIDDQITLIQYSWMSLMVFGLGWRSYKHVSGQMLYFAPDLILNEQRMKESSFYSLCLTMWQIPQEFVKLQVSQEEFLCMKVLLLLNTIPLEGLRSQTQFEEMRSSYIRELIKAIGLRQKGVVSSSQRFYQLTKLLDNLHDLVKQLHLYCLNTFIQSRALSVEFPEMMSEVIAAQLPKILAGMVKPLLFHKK

For the molecule `CC(C)CCCCCOC(=O)CS`, the outcome in [1] was inactive.
Take `COc1ccc(-c2coc3cc(O)cc(O)c3c2=O)cc1`: the molecule was called inactive in assay [2] and in assay [3]. In addition, the results for the half-maximal activity concentration (AC50) in assay [4] and in assay [5] were 8.5 µM (active) and 12.4 µM (active), respectively.
For `CCc1occc(=O)c1O`, the call in assay [2], in [4], in assay [5], in [6], in assay [7] and in assay [8] was inactive. For the same molecule, the molecule was classed as inactive in [9].
`CN(C)c1ccc2nc3ccc(=[N+](C)C)cc-3sc2c1`: the AC50 – broadly, the concentration at which the activity in the assay is half-maximal – in [10] is 32.7 µM (active); in assay [11] it was 7.57 µM (active); in assay [12], 14.7 µM (active); in assay [4] it was 40.6 µM (active); in assay [5], 28.2 µM (active); in [8] it was 26.3 µM (active). Moreover, the AC50 in assay [9] was 15.3 µM (active).
Consider `CC(C)c1cc(C(C)C)cc(C(C)C)c1`, for which the call in assay [2], in [13], in assay [12], in assay [4] and in assay [5] was inactive.
With `CCCCc1ccc(Cl)cc1`, the outcome in assay [2], in [12], in assay [4], in [5], in assay [6] and in assay [7] was inactive. Moreover, the call in [8] was inactive.
Take `CCCCCCCCCC[N+](C)(CCCCCCCCCC)CCC[Si](OC)(OC)OC`: the AC50 in assay [10] was 25 µM (active); in assay [2], 4.21 µM (active); in [4], 24.1 µM (active); in assay [5] it was 81.9 µM (active); in assay [8], 11.7 µM (active); in assay [9], 11.6 µM (active). In addition, the result in assay [12] was inactive.
`CC(C)COC(=O)CC(C(=O)OCC(C)C)S(=O)(=O)O` (stereo not drawn): in assay [2], the concentration at half-maximal activity (AC50) is 25 µM (active). The molecule was called inactive in assay [13], in assay [4], in assay [5] and in assay [9].
Take `N#Cc1ccc(C2CCCc3cncn32)cc1` (stereo not drawn): the result in [2], in assay [3] and in assay [9] was inactive. Further, the concentration at half-maximal activity (AC50) in [4] was 18.2 µM (active); in assay [5] it was 15.8 µM (active).
Consider `CC(CCC(=O)O)(c1ccc(O)cc1)c1ccc(O)cc1`, for which the call in [2], in assay [6], in assay [7], in [8] and in [9] was inactive. For the same molecule, the AC50 in [3] is 6.23 µM (active); in assay [12], 52.3 µM (active); in assay [4], 47.1 µM (active); in assay [5], 35.7 µM (active).
On to `CCN(CC)c1cccc(C)c1`, for which the results for the half-maximal activity concentration (AC50) in assay [14] and in assay [15] were 38.5 µM (active) and 4.96 µM (active), respectively.
On to `Oc1ccc(-c2ccccc2)c(Cl)c1`, for which the result in [10], in [13], in assay [3], in assay [17], in assay [5] and in [8] was inactive. The AC50 in [16] is 16.3 µM (active); in assay [4] it was 91 µM (active); in [9], 69.5 µM (active).
With `O=C(Nc1ccccc1)c1cc(Cl)ccc1O`, the molecule was classed as inactive in [2], in [4], in assay [5], in assay [6] and in assay [8]. The AC50 is 33.9 µM (active) in [12], 17.5 µM (active) in [7] and 16.1 µM (active) in assay [9].
Turning to `C/C=C/C=C/CCCCCCCO`, the half-maximal activity concentration (AC50) in [2] was 25 µM (active); in assay [9], 5.06 µM (active). Moreover, the outcome in [13], in assay [4], in assay [5], in assay [6] and in [8] was inactive.
